Source: the supplement of paper PMC12024529

Each molecule was assayed on HEK293 WT BDD-FVIII-Gluc (assay: secreted FVIII-Gluc luciferase Z-score vs DMSO control; higher = more FVIII-Gluc secretion). Conditions: 5 µM.
Procedure: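 Natural plant-compound library (480 compounds, ST catalogue IDs) screened on HEK293 cells stably expressing WT BDD-FVIII-Gaussia luciferase fusion at 5 µM. Secreted Gluc activity in the medium is given as a Z-score relative to DMSO controls.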

| SMILES | secreted FVIII-Gluc luciferase Z-score |
| --- | --- |
| O=c1cccc2n1C[C@@H]1CNC[C@H]2C1 | 0.0778 |
| C=C(C)[C@@H]1[C@H]2OC(=O)[C@@H]1[C@]1(O)C[C@H]3O[C@]34C(=O)O[C@H]2[C@]14C | 0.972 |
| O=c1ccc2cc(OC3OC(CO)C(O)C(O)C3O)c(O)cc2o1 (stereo not given) | 0.455 |
| Oc1ccc(CC2NCCc3cc(O)c(O)cc32)cc1O (stereo not given) | 0.392 |
| COc1cc([C@@H]2c3cc4c(cc3[C@H](O)[C@H]3COC(=O)[C@H]23)OCO4)cc(OC)c1OC | -3.94 |
| C=C[C@H]1CN2CCC1CC2c1[nH]c2ccccc2c1CCO (stereo not given in full) | 0.502 |
| CN1C[C@H](CNC(=O)OCc2ccccc2)C[C@@H]2c3cccc4c3c(cn4C)C[C@H]21 | -0.629 |
| CC(=O)OC1CC(OC2C(O)CC(OC3C(O)CC(OC4CCC5(C)C(CCC6C5CC(O)C5(C)C(C7=CC(=O)OC7)CCC65O)C4)OC3C)OC2C)OC(C)C1OC1OC(CO)C(O)C(O)C1O (stereo not given) | -4 |
| Cc1ccc2[nH]c(CCN)cc2c1 | 1.37 |
| COc1cc2c(c(OC)c1OC)-c1ccc(OC)c(=O)cc1C(NC(C)=O)CC2 (stereo not given) | -6.65 |
| CC(C)[C@@]1(NC(=O)[C@@H]2C[C@@H]3c4cccc5[nH]cc(c45)C[C@H]3N(C)C2)O[C@@]2(O)[C@@H]3CCCN3C(=O)[C@H](Cc3ccccc3)N2C1=O | -0.176 |
| COc1ccc2c3c([nH]c2c1)C(C)=NCC3 | -2.05 |
| COc1ccc2c(c1)[nH]c1c(C)nccc12 | -2.87 |
| COc1cccc2c1cc([N+](=O)[O-])c1c(C(=O)O)cc3c(c12)OCO3 | 0.158 |
| NCCc1c[nH]c2ccc(O)cc12 | 0.752 |
| O=C1CCCC2[C@@H]3CCCN4CCC[C@H](CN12)[C@H]34 (stereo not given in full) | 0.572 |
| CC1CC[C@@]2(NC1)O[C@H]1C[C@H]3[C@@H]4CC=C5C[C@@H](O)CC[C@]5(C)[C@H]4CC[C@]3(C)[C@H]1[C@@H]2C (stereo not given in full) | -1.02 |
| CN1CC(C(=O)NC2(C)OC3(O)C4CCCN4C(=O)C(Cc4ccccc4)N3C2=O)C=C2c3cccc4[nH]cc(c34)CC21 (stereo not given) | 0.871 |
| CNC1C2CN3CCC(O2)C13 (stereo not given) | -1.02 |
| CN(C)Cc1c[nH]c2ccccc12 | 0.161 |

| SMILES | secreted FVIII-Gluc luciferase Z-score |
| --- | --- |
| CC1CC[C@@]2(OC1)O[C@H]1[C@@H](O)[C@H]3[C@@H]4CC[C@H]5C[C@@H](O[C@@H]6O[C@H](CO)[C@H](O[C@@H]7O[C@H](CO)[C@@H](O)[C@H](O[C@@H]8OC[C@@H](O)[C@H](O)[C@H]8O)[C@H]7O[C@@H]7O[C@H](CO)[C@@H](O)[C@H](O[C@@H]8O[C@H](CO)[C@@H](O)[C@H](O)[C@H]8O)[C@H]7O)[C@H](O)[C@H]6O)[C@H](O)C[C@]5(C)[C@H]4CC[C@]3(C)[C@H]1[C@@H]2C (stereo not given in full) | 0.427 |
| CCC1CN2CCC1CC2C(O)c1ccnc2ccc(OC)cc12 (stereo not given) | -0.168 |
| C/C=C1/CN2CC[C@]34C(=C(C=O)[C@H]1C[C@H]23)Nc1ccccc14 | 0.372 |
| CCN1CC2(COC(=O)c3ccccc3N3C(=O)CC(C)C3=O)CC[C@H](OC)[C@@]34C5C[C@@H]6[C@@H](OC)C[C@@](O)(C5[C@H]6OC)[C@](O)([C@@H](OC)C23)[C@@H]14.[O-][Cl+3]([O-])([O-])O (stereo not given in full) | 0.461 |
| C/C=C/c1ccc2c(c1)OCO2 | 0.131 |
| c1cncc(C2CCCCN2)c1 (stereo not given) | -0.711 |
| C[C@]1(C(=O)O)CCC[C@]2(C)c3cc(O)ccc3CC[C@@H]12 | -1.23 |
| Cc1nccc2c1[nH]c1ccccc12 | -0.617 |
| OC1COC(NC2OCC(O)C(O)C2O)C(O)C1O (stereo not given) | 0.00225 |
| C=CCCN1C[C@@H]2C[C@@H](C1)c1cccc(=O)n1C2 | -0.00507 |
| COc1cc2c(cc1OC)-c1c(O)c(OC)cc3c1[C@H](C2)N(C)CC3 | 0.65 |
| C[C@@H]1C[C@@H]([C@H](O)CC2CC(=O)NC(=O)C2)C(=O)[C@@H](C)C1 | -7.2 |
| CC[C@@H](CO)NC(=O)[C@@H]1C=C2c3cccc4[nH]cc(c34)C[C@H]2N(C)C1 | 0.791 |
| CC(C)(O)[C@@H]1[C@H]2OC(=O)[C@@H]1[C@]1(O)C[C@H]3O[C@]34C(=O)O[C@H]2[C@]14C | -0.634 |
| CC(=O)N1C[C@@H]2C[C@H](C1)c1cccc(=O)n1C2 | -0.118 |
| CC(C)(C)[C@]1(O)C[C@@H]2OC(=O)C[C@@]23C(=O)O[C@@H]2OC(=O)[C@H](O)[C@]213 | -0.32 |
| O=C1C[C@@H]2OCC=C3CN4CC[C@]56c7ccccc7N1[C@H]5[C@H]2[C@H]3C[C@H]46 | -0.432 |
| CN[C@@H](Cc1c[nH]c2ccccc12)C(=O)O | 0.0662 |
| C[N+]1=Cc2cc3c(cc2CC1)OCO3 | 0.204 |
| C[C@H]1C(=O)O[C@H]2CCN3CC=C(COC(=O)[C@](C)(O)[C@@]1(C)O)C23 (stereo not given in full) | 0.0827 |
